VACV Venus inh: qHTS for Stage-Specific Inhibitors of Vaccinia Orthopoxvirus: Venus Reporter Primary qHTS | AID 720580, 2013 | 330,000 tested, 0.46% active | Potency, µM (series often up to 36.5 µM), actives largely listed as inhibitors | Vaccinia virus Venus reporter expression, fluorescence; calls by dose curve; tested in A549 cells; note: nearly all actives have a fitted effect of over 30% in size
Marburg entry inh: qHTS for inhibitors of binding or entry into cells for Marburg Virus. Potency, µM (series often up to 37.8 µM), actives largely listed as inhibitors. 300,000 tested, 1.8% active. Marburg virus pseudotyped entry inhibition, cell reporter; calls by dose curve; tested in HEK293 cells
HCMV antiviral: qHTS Assay for inhibitors of the human cytomegalovirus (HCMV); HFF cells, HCMV-luciferase reporter, 72 h; active compounds read low; activity change, negative = inhibition, % at 57.5 µM; 410,000 tested, 4.5% active; AID 1259415, 2018; in the data active = activity change below about -60%; inconclusive = no clear call, values can overlap the other calls; inactive = above about -39%
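Inhibition of viral replication was scored as loss of reporter luminescence in HFFs infected with HCMV-luciferase (MOI 1 PFU/cell) for 72 h; compounds tested at 2 doses, normalized to buffer and Salinomycin controls.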
Vaccinia mCherry: qHTS for Stage-Specific Inhibitors of Vaccinia Orthopoxvirus: mCherry Reporter Primary qHTS; Vaccinia virus mCherry reporter infection, fluorescence; Potency, µM (series often up to 36.5 µM), actives largely listed as inhibitors; 310,000 tested, 0.63% active; AID 720579, 2013; calls by dose curve; tested in A549 cells; note: nearly all actives have a fitted effect of over 35% in size
Lassa entry inh: qHTS for Inhibitors of binding or entry into cells for Lassa Virus; Lassa virus pseudotype entry inhibition, cell reporter; Potency, µM (top dose mostly 37.9 µM), hits mostly inhibitors; 300,000 tested, 1.2% active; calls by dose curve; tested in HEK293 cells; note: nearly all actives have a fitted effect of over 50% in size
FMDV antiviral: High Throughput Screening for Foot and Mouth Disease Virus Antivirals; Potency, µM (doses to about 57.9 µM), actives largely listed as inhibitors; AID 1159524, 2015; 410,000 tested, 1.2% active; FMDV antiviral cell-based qHTS; calls by dose curve; tested in HEK293T cells; note: read-out not given here; nearly all actives have a fitted effect of over 45% in size
Of the large screens only hits and unclear results are named; the others gave an inactive call. A selection: hits, their analogues and other compounds. The true share with any hit is near 6.5%.

C/C(=N\NC(=S)Nc1ccc(C)c(C)c1)c1ccc(N2CCOCC2)cc1	HCMV antiviral -61 (no result: VACV Venus inh, Marburg entry inh, Vaccinia mCherry, Lassa entry inh)
CC(C)NC(=O)c1csc(N2CCN(CCc3ccccc3)C2=O)n1	none (no result: VACV Venus inh, Marburg entry inh, Vaccinia mCherry, Lassa entry inh, FMDV antiviral)
O=C(Nc1cccc(Cl)c1)Nc1nccs1	none (no result: VACV Venus inh, Vaccinia mCherry)
CCN(CC)C(=O)c1ccc2c3c(cccc13)C(=O)N(CCc1ccc(OC)c(OC)c1)C2=O	VACV Venus inh inconclusive, Marburg entry inh inconclusive, Vaccinia mCherry inconclusive, Lassa entry inh inconclusive, FMDV antiviral 31.6µM (no result: HCMV antiviral)
COc1ccc(-c2c(C)oc3c(CN4CCN(C)CC4)c(O)ccc3c2=O)cc1	HCMV antiviral -63 (no result: Marburg entry inh, Lassa entry inh)
CCC1CN(CCNC(=O)c2cscn2)Cc2cc(OC)ccc2O1 (stereo not drawn)	none (no result: Marburg entry inh, HCMV antiviral, Lassa entry inh)
Cc1ccc(Cl)cc1N1CCN(C2(c3ccccc3)C(=O)c3ccccc3C2=O)CC1	none
COc1ccc(C2C=C(c3ccc(Br)cc3)Nc3nnnn32)c(OC)c1 (stereo not drawn)	HCMV antiviral -72.1 (no result: Marburg entry inh)
CN1C(=S)N(c2cccnc2)C(=O)/C1=C\c1ccc(N(C)C)cc1	Marburg entry inh inconclusive, HCMV antiviral -64, Vaccinia mCherry inconclusive, FMDV antiviral inconclusive
Cc1cccc(C)c1Nc1oc(-c2ccccc2)nc1C(C)(C)C	none (no result: VACV Venus inh, HCMV antiviral, Vaccinia mCherry, Lassa entry inh, FMDV antiviral)
COc1cccc(/C=N/NC(=O)c2cc3cc([N+](=O)[O-])ccc3s2)c1O	VACV Venus inh inconclusive, Marburg entry inh 1.8µM, HCMV antiviral -104, Vaccinia mCherry 5µM, Lassa entry inh inconclusive
CCN(C(=O)CSc1nc2ccccc2n1CC(=O)NCc1ccc(OC)cc1)c1ccccc1	Lassa entry inh inconclusive (no result: Marburg entry inh)
CC(c1ccccc1)C1C(C#N)=C(N)OC2=C1C(=O)CC(C)(C)C2 (stereo not drawn)	HCMV antiviral -65 (no result: VACV Venus inh, Vaccinia mCherry)
CCC(C)c1ccc(N(C(=O)c2ccco2)C(C(=O)NC2CCCC2)c2cccnc2)cc1 (stereo not drawn)	Marburg entry inh inconclusive, Lassa entry inh inconclusive
COc1ccc(-c2nc3sc(CCNC(=O)C(=O)Nc4ccccc4C#N)c(C)n3n2)cc1	none (no result: Marburg entry inh)
CC(=O)Nc1ccc(N(C(=O)c2ccco2)C(C(=O)NC2CCCCC2)c2ccccc2)cc1 (stereo not drawn)	Marburg entry inh inconclusive, HCMV antiviral -64, Lassa entry inh inconclusive
CC(CCN1CCCc2nc(C)c(C)cc21)=NO[C@H](C)c1cn([C@H](CO)Cc2ccccc2)nn1	none (no result: VACV Venus inh, HCMV antiviral, Vaccinia mCherry, Lassa entry inh, FMDV antiviral)
COc1cccc(NC(=O)c2ccc(-c3ccc([N+](=O)[O-])cc3)o2)c1	Marburg entry inh inconclusive, HCMV antiviral inconclusive
Cc1ccccc1-n1c(SCC(=O)c2ccccc2)nnc1-c1ccc(F)cc1	HCMV antiviral inconclusive, Lassa entry inh inconclusive (no result: Marburg entry inh)
CCCn1nc([N+](=O)[O-])c(C(C#N)c2nc3ccccc3s2)c(Cl)c1=O (stereo not drawn)	Marburg entry inh inconclusive, HCMV antiviral -90, FMDV antiviral inconclusive (no result: VACV Venus inh, Vaccinia mCherry)
C=CCn1c(SCc2nc3ccccc3c(=O)[nH]2)nc2ccccc2c1=O	HCMV antiviral -61 (no result: Vaccinia mCherry)
O=[N+]([O-])c1cc(-c2nc(-c3ccccc3)no2)ccc1N1CCCC1	VACV Venus inh inconclusive, HCMV antiviral -80
COC(=O)c1cccc(Nc2ncnc3ccc(C)cc23)c1	Marburg entry inh inconclusive (no result: FMDV antiviral)
COC(=O)[C@@H]1[C@@H](CO)[C@@H]2Cn3c(cccc3=O)[C@H]1N2C	none (no result: VACV Venus inh, Marburg entry inh, Vaccinia mCherry, Lassa entry inh, FMDV antiviral)
COc1ccccc1NC(=O)Cn1c(=O)n(CCc2ccccc2)c(=O)c2c3c(sc21)CN(C(C)=O)CC3	Marburg entry inh inconclusive, HCMV antiviral -92, FMDV antiviral inconclusive (no result: Lassa entry inh)
NNC(=O)c1cc2ccccc2cc1O	Marburg entry inh inconclusive, HCMV antiviral -74.0, FMDV antiviral 6.31µM
Cc1cc2nc(CCN(C(=S)NCC(C)C)C3CCCC3)[nH]c2cc1C	VACV Venus inh inconclusive, Marburg entry inh inconclusive, HCMV antiviral -85, Vaccinia mCherry inconclusive, Lassa entry inh inconclusive (no result: FMDV antiviral)
COc1cc([C@@H]2c3cc4c(cc3[C@H](OC(C)=O)[C@H]3COC(=O)[C@@H]23)OCO4)cc(OC)c1OC	Vaccinia mCherry inconclusive (no result: Marburg entry inh, HCMV antiviral, Lassa entry inh, FMDV antiviral)
